These compounds were tested on Sonic hedgehog protein (Shh) (assay: Sonic hedgehog microarray binding compounds – biochemical, small-molecule microarray, 635/667 nm fluorescence, primary screen (AID 1151;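 also: Shh protein binding to compounds spotted on small-molecule microarray slides; score combines spot fluorescence intensity with signal-to-noise across triplicate slides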)). Settings: 635 nm fluorescence, higher = more signal.

SMILES | composite z-score
COCCOC(=O)N1C(=O)[C@@]2(c3ccccc31)[C@H](c1ccc(OCCO)cc1)N1[C@H](c3ccccc3)[C@H](c3ccccc3)OC(=O)[C@H]1[C@@H]2C(=O)N1CCc2cc(OC)c(OC)cc2C1 | 1.84
O=C(CS)NCCCCCNC(=O)[C@H]1C[C@H]2C(=O)NCC(=O)N2[C@H]1c1cccc(OCCO)c1 | 0.27
CCCC[C@@H]1C[C@H]1[C@@H](NC(=O)c1cccnc1)c1ccc(Cl)cc1 | -1.35
CCCCCCCCCCC(O)C1C=CC2C(=O)NC(=O)C2N1Nc1ccc(Cl)cc1Cl (stereo unspecified) | -0.349
O=C1O[C@H](c2ccccc2)[C@H](c2ccccc2)N2[C@H]1[C@@H](C(=O)N1CCN(c3ncccn3)CC1)[C@]1(C(=O)Nc3ccc(C#CC4=CCCCC4)cc31)[C@H]2c1ccccc1OCCO | 1.79
CCCCC(O)C1C=CC2C(=O)N(C)C(=O)C2N1N1CCCCC1 (stereo unspecified) | 0.0629
O=C1OCCC=C[C@H]2OC34C=CCN(c5ccc(Cl)cc5)C(=O)[C@H]3N(CCCO)C(=O)[C@@H]4C12 (stereo partly specified) | 0.0088
CO[C@H]1O[C@H](CO)[C@@H](OC(=O)Nc2cccc(F)c2)[C@H](OC(=O)Nc2ccccc2)[C@H]1OC(=O)Nc1ccccc1 | 1.61
C#CCOc1ccc(C[C@@H](C(=O)OC)N(CC#C)[C@@H](/C=C/C2CC2)[C@H](O)Cc2ccccc2)cc1 | -0.34
CCCCCCc1nc(-c2ccc(-c3ccc(Cl)c(Cl)c3)o2)c(C)c2c1[Si](C(C)C)(C(C)C)OC2 | 0.14
COCCOC(=O)N1C(=O)[C@@]2(c3ccccc31)[C@H](C(=O)N1CCCCCCC1)[C@H]1C(=O)O[C@H](c3ccccc3)[C@H](c3ccccc3)N1[C@@H]2c1ccc(OCCO)cc1 | 2.31
COc1ccc([Si](C)(C)[C@H]2[C@H](CCO)O[C@@]3(C(=O)N(Cc4ccccc4)c4ccc(N5CCCCC5=O)cc43)[C@@H]2C)cc1 | 0.929
COCCCNC(=O)[C@@]1(Sc2ccc(C)cc2)CC(=O)N(Cc2ccccc2Cl)[C@@H]1c1ccc(CO)cc1 | 2.02
CO[C@H]1O[C@H](CO)[C@@H](OC(=O)Nc2ccccc2)[C@@H]2OC(=O)[C@@H](Cc3ccc4ccccc4c3)C/C=C/C[C@H](Cc3ccc4ccccc4c3)C(=O)O[C@@H]12 | 0.662
[N-]=[N+]=Nc1ccccc1C[C@]1(C(=O)N2CCCCC2)COC(c2ccc(OCCCO)cc2)=N1 | -0.385
C=C(C(=O)CC[C@H](OC(C)=O)c1ccccc1OCCO)C(C)C | 2.19
COCCOC(=O)N1C(=O)[C@@]2(c3cc(C#CCCO)ccc31)[C@H](c1ccc(OCCO)cc1)N1[C@H](c3ccccc3)[C@H](c3ccccc3)OC(=O)[C@H]1[C@@H]2C(N)=O | 0.811
C=CCC(OC(C)=O)[C@@H]1[C@@H](N(Cc2ccc(-c3ccccc3)cc2)C(=O)Cc2ccc(F)cc2)c2cc(OCCCO)ccc2N1C(=O)c1ccc2ccccc2c1 (stereo partly specified) | 0.627

SMILES | composite z-score
COC(=O)[C@@]1(Cc2ccccc2)[C@H]2c3cc(C(=O)N4CCCC4)n(Cc4ccc(O)c(OC)c4)c3C[C@H]2CN1C(=O)c1ccccc1 | -1.39
CCOC(=O)C1=CC[C@@H](c2ccc(C(F)(F)F)cc2)N(S(=O)(=O)c2ccc(C)cc2)[C@H]1c1ccccc1 | 0.0252
O=C(CS)NCCCCCNC(=O)[C@@H]1C[C@@H]2C(=O)NCC(=O)N2[C@@H]1c1cccc(OCCO)c1 | 1.77
C=CCC(OC(C)=O)[C@@H]1[C@@H](N(Cc2ccc(-c3cccc(C(F)(F)F)c3)o2)C(=O)Cc2ccc(OC)cc2)c2cc(OCCCO)ccc2N1C(=O)c1ccc2ccccc2c1 (stereo partly specified) | 0.804
CC=CC(O)C1C=CC2C(=O)N(C)C(=O)C2N1N(c1ccccc1)c1ccccc1 (stereo unspecified) | 0.306
O=C1O[C@@H](c2ccccc2)[C@@H](c2ccccc2)N2[C@@H](c3ccc(OCCO)cc3)[C@]3(C(=O)Nc4ccc(C#CCCO)cc43)[C@@H](C(=O)NC[C@H](O)c3ccccc3)[C@H]12 | 1.88
CC[C@@H]1C=C(C(=O)O)[C@H](c2cccc3ccccc23)N1S(=O)(=O)c1ccc(C)cc1 | -0.173
C[N+](C)(C)CCCCCCNC(=O)[C@H]1C[C@H]2C(=O)N[C@@H](Cc3ccccc3)C(=O)N2[C@H]1c1cccc(OCCO)c1 | 2.08
CCOC(=O)C[C@H]1[C@H](OC(=O)c2ccc(C(=O)c3ccccc3)cc2)[C@@H](NC(=O)Cc2ccc(OC)cc2)c2cc(OCCCO)ccc2N1C(=O)c1ccc2ccccc2n1 | 0.671
CC(C)(C)OC(=O)CC[C@]1(C(=O)NCCN2CCOCC2)COC(c2ccc(OCCCO)cc2)=N1 | 0.998
COc1ccc(C(=O)Nc2cccc(CN3C(=O)[C@]4(O[C@H](CCn5cc(CCO)nn5)[C@@H]([Si](C)(C)c5ccc(OC)cc5)[C@@H]4C)c4ccccc43)c2)cc1 | 1.21
COc1ccc(CCNC(=O)[C@@]2(c3ccc([N+](=O)[O-])cc3)CC(=O)N(CC34CC5CC(CC(C5)C3)C4)[C@@H]2c2ccc(CO)cc2I)cc1 | 1.75
COc1ccc([C@H]2OC[C@@H]3CCC(=O)N32)cc1 | 0.79
O=C1O[C@@H](c2ccccc2)[C@@H](c2ccccc2)N2[C@@H](c3ccccc3OCCO)[C@]3(C(=O)Nc4ccccc43)[C@@H](C(=O)O)[C@H]12 | 0.0546
CCOc1cc(C(O)C2C=CC3C(=O)N(c4ccccc4)C(=O)C3N2Nc2ccc(C(C)C)cc2)ccc1O (stereo unspecified) | 0.323
O=C1OCC=C[C@H]2OC34C=CCN(Cn5nnc6ccccc65)C(=O)[C@H]3N(CCCCCO)C(=O)[C@@H]4[C@@H]12 (stereo partly specified) | -0.502
COC(=O)C(CC#Cc1ccc2c(c1)[C@]1(C(=O)N2)[C@H](c2ccc(O)cc2)N2[C@H](c3ccccc3)[C@H](c3ccccc3)OC(=O)[C@H]2[C@@H]1C(=O)N1CCN(c2ncccn2)CC1)C(=O)OC | 0.618
CC[C@@H]1C=C(C(=O)O)[C@H](c2ccc(C)cc2)N1S(=O)(=O)c1ccc(C)cc1 | -0.103

Reference: PubChem BioAssay
